In PubChem BioAssay (NCATS):
For part of these data: Measured potencies and affinities stand elsewhere. Activity calls are given as the source filed them. The rule behind the calls is not given here.

Details: Ebola virus entry assay, green fluorescence channel
Throughout, for efficacy: 0% is about no effect.

SMILES | efficacy
CCC(=O)c1ccc(O)cc1 | -30% (inactive)
NC[C@H]1O[C@H](O[C@H]2[C@H](O)[C@@H](O[C@H]3O[C@H](CO)[C@@H](O)[C@H](N)[C@H]3O)[C@H](N)C[C@@H]2N)[C@H](N)[C@@H](O)[C@@H]1O | -12.5% (inactive)
C/C=C/c1ccc(OC)cc1 | -25.2% (inactive)
ClCCCN1CCN(c2cccc(Cl)c2)CC1 | 26.2% (inactive)
NC(CSCC(=O)O)C(=O)O (stereo not drawn) | -16% (inactive)
Oc1cccc2[nH]ccc12 | 14.5% (inactive)
Cc1cccc(Cc2cnc[nH]2)c1C | -25% (inactive)
CCCCCC(N)=O | 10.6% (inactive)
CCCN(CCC)C(=O)C(CCC(=O)O)NC(=O)c1ccccc1 (stereo not drawn) | 17.5% (inactive)
CC(C)(C)c1ccc(C(=O)CCCCl)cc1 | -23.2% (inactive)
Nc1ccc(S(=O)(=O)Nc2nccs2)cc1 | -14% (inactive)
CC(=O)N(CC(O)CN(C(C)=O)c1c(I)c(C(=O)NCC(O)CO)c(I)c(C(=O)NCC(O)CO)c1I)c1c(I)c(C(=O)NCC(O)CO)c(I)c(C(=O)NCC(O)CO)c1I (stereo not drawn) | -12.3% (inactive)
N[C@@H](Cc1c[nH]c2ccc(O)cc12)C(=O)O | 27.4% (inactive)
COc1cc(OC)cc(OC)c1 | -13.9% (inactive)
C[C@]12CC[C@H]3[C@@H](CCC4=CC(=O)CC[C@@]43C)[C@@H]1CC[C@@H]2C(=O)O | -23.5% (inactive)
O=C(O)c1cccnc1Nc1cccc(C(F)(F)F)c1 | -25.4% (inactive)
C(=C\c1ccccc1)/CN1CCN(C(c2ccccc2)c2ccccc2)CC1 | 12.5% (inactive)
C1CN2CCC1CC2 | -16% (inactive)
CCCc1cc(C(N)=S)ccn1 | -10.8% (inactive)
NC(N)=NCCC[C@H](N)C(=O)O | -16.3% (inactive)

SMILES | efficacy
C/C(=N/NC(=O)c1ccncc1)C(=O)O | -27.5% (inactive)
CCOC(=O)c1ncn2c1CN(C)C(=O)c1c(I)cccc1-2 | 19.2% (inactive)
CN(C)C(=O)Oc1cccc([N+](C)(C)C)c1 | -10.1% (inactive)
O=S(=O)(c1cccc2cnccc12)N1CCCNCC1 | -11.7% (inactive)
Nc1nc2ncc(CNc3ccc(C(=O)N[C@@H](CCC(=O)O)C(=O)O)cc3)nc2c(=O)[nH]1 | 12.4% (inactive)
Cn1c(=O)c2c(ncn2CC2OCCO2)n(C)c1=O | -17.6% (inactive)
COc1cc2[nH]c(=O)[nH]c(=O)c2cc1OC | 23.8% (inactive)
COc1ccc2cc(C=O)ccc2c1 | -11.5% (inactive)
OCC(O)CS (stereo not drawn) | -11.9% (inactive)
CCC1NC(=O)c2cc(S(N)(=O)=O)c(Cl)cc2N1 (stereo not drawn) | -10.3% (inactive)
CCCNC(C)(C)COC(=O)c1ccccc1 | -21% (inactive)
c1cc2c(c(N3CCNCC3)c1)OCCO2 | 11.5% (inactive)
CNC1CCCN(c2c(F)cc3c(=O)c(C(=O)O)cn(C4CC4)c3c2OC)C1 (stereo not drawn) | -29.7% (inactive)
O=Cc1ccc(O)c(O)c1O | 43% (inactive)
C[C@H](N)[C@H](O)c1cccc(O)c1 | -10.3% (inactive)
Cc1cc(NC(=O)C2=C(O)c3ccccc3S(=O)(=O)N2C)no1 | -7.71% (inactive)
CNC(C)Cc1ccc2c(c1)OCO2 (stereo not drawn) | -15.1% (inactive)
CCC(=O)Oc1ccc2c(c1)CC[C@@H]1[C@@H]2CC[C@@]2(C)[C@H]1C[C@@H](OC(=O)CC)[C@@H]2OC(=O)CC | -23.4% (inactive)
Nc1c(NC/C=C\COc2cc(CN3CCCCC3)ccn2)c(=O)c1=O | -32.1% (inactive)

Details: Ebola virus entry assay, blue channel fluorescence

SMILES | outcome
CCC(=O)c1ccc(O)cc1 | inactive
NC[C@H]1O[C@H](O[C@H]2[C@H](O)[C@@H](O[C@H]3O[C@H](CO)[C@@H](O)[C@H](N)[C@H]3O)[C@H](N)C[C@@H]2N)[C@H](N)[C@@H](O)[C@@H]1O | inactive
C/C=C/c1ccc(OC)cc1 | inactive
ClCCCN1CCN(c2cccc(Cl)c2)CC1 | inactive
NC(CSCC(=O)O)C(=O)O (stereo not drawn) | inactive
Oc1cccc2[nH]ccc12 | inactive
Cc1cccc(Cc2cnc[nH]2)c1C | inactive
CCCCCC(N)=O | inactive
CCCN(CCC)C(=O)C(CCC(=O)O)NC(=O)c1ccccc1 (stereo not drawn) | inactive
CC(C)(C)c1ccc(C(=O)CCCCl)cc1 | inactive
Nc1ccc(S(=O)(=O)Nc2nccs2)cc1 | inactive
CC(=O)N(CC(O)CN(C(C)=O)c1c(I)c(C(=O)NCC(O)CO)c(I)c(C(=O)NCC(O)CO)c1I)c1c(I)c(C(=O)NCC(O)CO)c(I)c(C(=O)NCC(O)CO)c1I (stereo not drawn) | inactive
N[C@@H](Cc1c[nH]c2ccc(O)cc12)C(=O)O | inactive
COc1cc(OC)cc(OC)c1 | inactive
C[C@]12CC[C@H]3[C@@H](CCC4=CC(=O)CC[C@@]43C)[C@@H]1CC[C@@H]2C(=O)O | inactive
O=C(O)c1cccnc1Nc1cccc(C(F)(F)F)c1 | inactive
C(=C\c1ccccc1)/CN1CCN(C(c2ccccc2)c2ccccc2)CC1 | inactive
C1CN2CCC1CC2 | inactive
CCCc1cc(C(N)=S)ccn1 | inactive
NC(N)=NCCC[C@H](N)C(=O)O | inactive

SMILES | outcome
C/C(=N/NC(=O)c1ccncc1)C(=O)O | inactive
CCOC(=O)c1ncn2c1CN(C)C(=O)c1c(I)cccc1-2 | inactive
CN(C)C(=O)Oc1cccc([N+](C)(C)C)c1 | inactive
O=S(=O)(c1cccc2cnccc12)N1CCCNCC1 | inactive
Nc1nc2ncc(CNc3ccc(C(=O)N[C@@H](CCC(=O)O)C(=O)O)cc3)nc2c(=O)[nH]1 | inactive
Cn1c(=O)c2c(ncn2CC2OCCO2)n(C)c1=O | inactive
COc1cc2[nH]c(=O)[nH]c(=O)c2cc1OC | inactive
COc1ccc2cc(C=O)ccc2c1 | inactive
OCC(O)CS (stereo not drawn) | inactive
CCC1NC(=O)c2cc(S(N)(=O)=O)c(Cl)cc2N1 (stereo not drawn) | inactive
CCCNC(C)(C)COC(=O)c1ccccc1 | inactive
c1cc2c(c(N3CCNCC3)c1)OCCO2 | inactive
CNC1CCCN(c2c(F)cc3c(=O)c(C(=O)O)cn(C4CC4)c3c2OC)C1 (stereo not drawn) | inactive
O=Cc1ccc(O)c(O)c1O | inactive
C[C@H](N)[C@H](O)c1cccc(O)c1 | inactive
Cc1cc(NC(=O)C2=C(O)c3ccccc3S(=O)(=O)N2C)no1 | inactive
CNC(C)Cc1ccc2c(c1)OCO2 (stereo not drawn) | inactive
CCC(=O)Oc1ccc2c(c1)CC[C@@H]1[C@@H]2CC[C@@]2(C)[C@H]1C[C@@H](OC(=O)CC)[C@@H]2OC(=O)CC | inactive
Nc1c(NC/C=C\COc2cc(CN3CCCCC3)ccn2)c(=O)c1=O | inactive
